Assay results as given in the supplement of paper PMC6555819.

Tests used:
Experiment in all cases: PBM binding z-score (relative to random genomic background probes); higher = stronger binding; sequences stand for … in GC…GCGATTGACAGCGTAGAATGAAGG
[1] = system: RARb homodimer (NR concentration 270 nM)
Procedure, shortened: (§1)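 Probes were double-stranded and carried 34-nt variable regions with direct-repeat seeds, single-nucleotide variants, half-site ablations and random human genomic background sequences, printed on custom Agilent 4×180K protein-binding microarrays. Arrays were incubated 1 h with ligand-free nuclear receptor dimers in PBS pH 7.4, 2% milk, 0.02% Triton X-100, 1 mM DTT, 0.2 mg/mL BSA and 0.4 mg/ml salmon testes DNA. Antibodies against each partner (one per run) detected binding, and scanned fluorescence was regression-normalized. Binding z-scores use the random background probes as reference.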

[2] = system: RARg:RXRa (NR concentration 270 nM, RXRa partner concentration 90 nM)
Procedure, shortened: as §1

[3] = system: RARg homodimer (NR concentration 270 nM)
Procedure, shortened: as §1

[4] = system: RXRa DBDmut IVT, anti-RXR (DBD mutation: RXRa K156A/R161A, NR concentration 90 nM)
Procedure, shortened: as §1

[5] = system: RXRa homodimer (NR concentration 180 nM)
Procedure, shortened: as §1

[6] = system: THRa:RXRa (NR concentration 90 nM, RXRa partner concentration 90 nM)
Procedure, shortened: as §1

[7] = system: THRa homodimer (NR concentration 90 nM)
Procedure, shortened: as §1

[8] = system: VDR:RXRa (NR concentration 270 nM, RXRa partner concentration 90 nM)
Procedure, shortened: as §1

[9] = system: VDR homodimer (NR concentration 270 nM)
Procedure, shortened: as §1

Sequence | PBM binding z-score [1] | PBM binding z-score [2] | PBM binding z-score [3] | PBM binding z-score [4] | PBM binding z-score [5] | PBM binding z-score [6] | PBM binding z-score [7] | PBM binding z-score [8] | PBM binding z-score [9]
CCTAGCAGGCCAATCTGGGTCATTCAAGGCTTGA | 2.03 | 0.777 | 0.991 | 0.224 | 0.619 | 3.73 | 0.0402 | 1.06 | 0.585
ACAGACAGGTGACGAAGGTAACTCAGGCTATCAT | 0.451 | 0.549 | 0.697 | -0.564 | 0.578 | 1.03 | 0.0235 | 0.352 | -0.374
CGAACGAGGGCATGAGTGGATAGCAAATGCCGAT | 0.496 | 1.27 | 1.61 | 2.02 | 0.916 | 1.04 | -0.129 | 0.295 | 0.792
ATAGGTAGGTTAGCTGGGGTCATTCAGACTAGGC | 4.09 | 4.35 | 3.5 | 2.2 | 5.46 | 5.2 | 3.51 | 6.28 | 5.44
TCTTGTAGATCAACAGGTGGTTAAGAAAGATCGA | -0.322 | -0.241 | -0.25 | 0.571 | -0.126 | -0.453 | -0.243 | 0.266 | -0.227
ACTATTAGTTGACTTAGGGAAACCGATACGACGC | -0.158 | 0.158 | 0.385 | 0.822 | 0.147 | 0.625 | 0.155 | 0.0698 | 0.262
GGAACGAGGGCATTCTAGTTGATAGCATGGCGAT | 0.668 | 0.971 | 1.39 | 3.36 | 0.575 | 2.54 | -0.282 | 1.81 | 2.43
TGATATAGGTAAAGGTGAAAGTCGAACGATATGA | 1.61 | 1.55 | 1.43 | -0.501 | 2.09 | 1.57 | -0.161 | 0.866 | -0.09
CCTATTAGATGACCATAAGGGCAACCGAAGCTCG | 1.98 | 1.02 | 1.2 | 0.541 | 0.88 | 1.69 | 1.19 | 0.352 | 0.819
CCTACTGGGCCAAGGTTATTGATCAGTCAAAGCA | 0.487 | 0.504 | 0.249 | -0.428 | 0.318 | 0.787 | 0.234 | -0.0867 | -0.0593
ATCTCTATGTAACAAGTTCAGTGAAAGAGAGGAC | 1.49 | 0.833 | 1.3 | 0.923 | 0.533 | 0.782 | 0.323 | 1.26 | 2.17
ATCTATAGGTAAGACTCAGTTCAGTGAAGAACGC | 0.556 | 0.524 | 0.517 | 0.507 | 0.24 | 0.633 | 0.24 | 0.866 | 1.36
ATCTCTAAGTAACAAGTTCAGTGAAAGAGAGGAC | 1.84 | 0.884 | 1.24 | 1.06 | 0.744 | 0.981 | 0.691 | 1.87 | 2.61
CTCGAAAGGTCGTGCTCAGGTAAGTATACCAAAC | 2.92 | 4.8 | 4.35 | 2.12 | 5.15 | 3.62 | 0.655 | 3.36 | 1.17
CAAACTAAGTCACCGGAAGGTCAAAGTCCGCATG | 4.37 | 5.3 | 3 | 1.01 | 3.92 | 3.26 | 1.51 | 3.59 | 2.19
TCGTGTAGATCAGCAGGTTAAGAAAGCTGGCCAA | -0.0746 | -0.298 | -0.396 | 0.345 | -0.115 | 0.0652 | -0.429 | 0.0438 | -0.282
GGAACGAGGGCAAGTTGATTGCAGAGTTTGATGG | 1.5 | 1.62 | 2.18 | 2.56 | 0.967 | 1.38 | -0.0249 | 0.675 | 2.02
CCTCGGGGGACAGAAGGTCAGAGCTGTCCGCTTT | 3.57 | 4.6 | 4.23 | 0.388 | 2.83 | 3.31 | 0.175 | 2.3 | 0.0933
CGTCCAAGGTCATAGAAGGTCAGTGAAGACAGAT | 5.56 | 6.7 | 7.06 | 4.03 | 6.78 | 5.07 | 2.62 | 6.34 | 4
CCGACTGGGGCAGAAAGGATACCATACCATCCGG | 0.0502 | -0.104 | 0.264 | -1.19 | -0.344 | -0.682 | -0.741 | -0.772 | -0.566
TCTTCTAGGTCAGTTGGTCAGCTAACGAGCTGCC | 3.05 | 3.26 | 4.08 | 1.65 | 1.62 | 2.19 | 1.58 | 1.3 | 0.514
TCATATAGGTAAACGGTGAAAGTCGGTGTGGTAA | 0.301 | 0.178 | -0.128 | 1.47 | 0.601 | 0.081 | 0.00294 | 0.79 | -0.132
CCTACTGGGCCACGACAGGTCATTGATTCAGTGA | 2.31 | 1.95 | 1.52 | -0.438 | 1.56 | 2.74 | 0.324 | 1.32 | 0.706
ACTATTAGTTGAGACGAGGGCATCCGATAGGTTG | 0.79 | 0.519 | 0.799 | 0.829 | 0.473 | 2.29 | 0.321 | 0.918 | 1.38

Sequence | PBM binding z-score [1] | PBM binding z-score [2] | PBM binding z-score [3] | PBM binding z-score [4] | PBM binding z-score [5] | PBM binding z-score [6] | PBM binding z-score [7] | PBM binding z-score [8] | PBM binding z-score [9]
GCTGGTAGGTCAGGTTGGTCAGCTAACGGGTACG | 2.87 | 2.48 | 3.76 | 0.0797 | 1.23 | 1.12 | 0.417 | 1.04 | 0.965
ATACCAAGGTGAGCGTGAGGTCGTTGATACTAAC | 2 | 2.92 | 1.6 | 0.221 | 2.01 | 3.8 | 2.51 | 3.32 | 2.3
CCAACGAGGGCATGAGTTGATAGCAAATGCCGAT | 0.406 | 0.887 | 1.35 | 2.04 | 0.929 | 1.01 | -0.114 | 1.09 | 1.2
TCTTGTAGATTAACAGGAGGTTAAGAAAGATCGA | 0.36 | 0.787 | 0.386 | 0.566 | 1.05 | 1.03 | -0.287 | 0.91 | 0.0136
ACTAATAGTTGAGACGAGGGCAACCGATAGGTTG | 1.37 | 0.936 | 1.15 | 0.345 | 0.834 | 3.43 | 0.12 | 1.27 | 0.709
CCTGACAGGTGAAAGGTAACTCAGTCTGGTACGC | 0.705 | 1.41 | 0.684 | -0.145 | 1.95 | 0.905 | -0.332 | 0.319 | -0.107
CAAGCTAGGTCACCGGAAGGTCAAAGTCCGCATG | 5.19 | 8.48 | 7.81 | 1.93 | 6.91 | 4.5 | 2.79 | 6.18 | 3.87
TAGCCAAGGTCATGGGCCAGTATACCACGCGAAC | 4.04 | 6.18 | 6.1 | 1.93 | 6.11 | 3.89 | 2.68 | 4.51 | 2.65
ACTATTAGTTGACTTGGGGCAACCGATACGACGC | 0.856 | 0.552 | 0.701 | 0.839 | 0.366 | 1.29 | 0.534 | 0.274 | 0.357
CCTAGCAGGCCAATCTGGTTCACTCAAGGCTTGA | 0.26 | -0.172 | -0.0939 | 0.398 | -0.304 | 1.38 | -0.212 | 0.38 | 0.42
GCGACTGGGGAAAAGCAGGTTACCATAAGGTTGG | 0.416 | -0.0185 | -0.445 | -0.805 | 0.275 | 1.25 | 0.0418 | -0.273 | -0.6
CCGAGTGGGGCAGAAAGGTTACCATACCATCCGG | 2.09 | 1.63 | 1.23 | -0.568 | 1.76 | 0.899 | -0.05 | 0.759 | 0.0724
TTGCCAAGGTGAAGGTCGTTGATCCCTCTGTAGA | 1.62 | 1.23 | 1.02 | 0.0935 | 1.68 | 2.31 | 0.87 | 1.08 | 0.534
TCTGCTAGGTCAGTTGGTCCGCTAACGAGCTGCC | 2.05 | 1.98 | 2.93 | 0.518 | 0.727 | 0.962 | -0.188 | 0.677 | -0.485
TCTTGTAGATCTACAGGAGGTTAAGAAAGATCGA | -0.0502 | 0.199 | 0.133 | 0.107 | 0.709 | 0.534 | -0.449 | 0.41 | -0.594
GATATAGGGTCAAGGCCAGAGTACGCGTATTGAT | 3.71 | 5.6 | 5.13 | 2.83 | 5.81 | 3.96 | 2.03 | 4.5 | 2.59
TATACAGGGTCATAGGCCAGAGTACGAATGTCGA | 3.08 | 5.43 | 4.72 | 2.94 | 6.27 | 3.5 | 0.758 | 4.62 | 3.52
ATCGCTAGGTAAAAGTTCAGTGAATCCCGAGGAT | 2 | 1.37 | 1.46 | 0.265 | 1.64 | 0.795 | -0.348 | 0.809 | 1.16
TCTTGTAGATCAAAGGTAAAGAAAGCCGAAGCCT | -0.121 | 0.243 | -0.165 | 0.56 | 0.881 | 0.386 | -0.548 | 0.385 | -0.117
CGAACGAGGGCATGAGTTGACAGCAAATGCCGAT | 0.912 | 1.52 | 1.6 | 2.28 | 0.957 | 1.45 | -0.266 | 1.2 | 1.65
ATCTCTAGGTAAGAAGTTCAGTGAAAGAGAGGAC | 1.85 | 1.25 | 1.48 | 0.26 | 0.531 | 0.982 | 0.234 | 0.919 | 1.52
CGAACGAGGGCATGGGTTGATAGCAAATGCCGAT | 1.27 | 1.31 | 1.55 | 1.93 | 1.26 | 1.52 | 0.384 | 1.45 | 1.72
TCATATAGGTAAACAGGTGAGAGTCCGTAAGTTA | 0.672 | 0.456 | 0.431 | 1.08 | 0.983 | 0.521 | 0.361 | 1.01 | 0.486
ATCGAAAGGTCGGCGAGGTGAGTATACACCGTTT | 2.95 | 3.69 | 3.91 | 0.785 | 3.86 | 3.29 | 0.709 | 4.48 | 0.535
